Test results published in PubChem BioAssay AID777 (Sanford-Burnham Center for Chemical Genomics, 2007).
About 19,000 (20%) of roughly 96,000 compounds were called active. The list is a sample of the results. Values without a mark were called inactive.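 Rule for the calls: active = blocking of liver enzyme CYP2C9 beyond about 50% at 5 µM (limit read from the data); inactive = the rest.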

biological target: Cytochrome P450 2C9 (Homo sapiens) (UniProt P11712); experiment: blockers of cytochrome P450 2C9 activity – biochemical, luminescence, ADME assay, primary screen (AID 777); details: CYP2C9 Supersomes, luciferin-H conversion, at 5 µM, hits give high values
Sequence (P11712 whole entry, looked up): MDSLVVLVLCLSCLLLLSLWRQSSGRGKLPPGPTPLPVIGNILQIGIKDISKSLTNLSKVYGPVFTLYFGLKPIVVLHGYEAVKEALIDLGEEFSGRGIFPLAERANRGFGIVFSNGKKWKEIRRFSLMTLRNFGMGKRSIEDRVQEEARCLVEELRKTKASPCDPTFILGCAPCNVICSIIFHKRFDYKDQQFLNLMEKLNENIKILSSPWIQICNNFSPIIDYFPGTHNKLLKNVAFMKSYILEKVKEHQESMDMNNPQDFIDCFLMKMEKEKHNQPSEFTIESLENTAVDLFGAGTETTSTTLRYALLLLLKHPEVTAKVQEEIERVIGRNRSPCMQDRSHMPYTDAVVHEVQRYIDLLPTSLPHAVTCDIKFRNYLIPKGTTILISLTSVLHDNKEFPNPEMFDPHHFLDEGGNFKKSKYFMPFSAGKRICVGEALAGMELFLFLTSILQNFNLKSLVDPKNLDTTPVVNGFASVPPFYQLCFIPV

Row | SMILES | inhibition
1 | CC(Sc1nncs1)C(=O)NCc1ccc2c(c1)OCO2 (centres undefined) | 29.7%
2 | CC(C)NC(=O)c1ccccc1S(=O)c1ccccc1C#N (centres undefined) | -1.3%
3 | CCCCCCC(=O)Nc1nc(C)c(-c2csc(Nc3cccc(OC)c3)n2)s1 | 19.4%
4 | O=C(Nc1ccc(Cl)cc1)c1ccsn1 | -4.3%
5 | CCC1CCCCN1CCNS(=O)(=O)c1ccc2c(c1)CCN2C(C)=O (centres undefined) | 15.6%
6 | C=CCN(N=Nc1cccc([N+](=O)[O-])c1)c1cccc([N+](=O)[O-])c1 | 46.4%
7 | O=C1N=C(N2CCOCC2)S/C1=C\C=C/c1ccccc1 | -28.7%
8 | Cc1cc(C)c(S(=O)(=O)NCCCN2CCOCC2)cc1Br | -101%
9 | O=C(CCN1C(=O)c2ccccc2C1=O)Nc1cccc(F)c1 | 28.8%
10 | COc1ccc(NC(=O)c2cccc(NC(=O)c3ccco3)c2)c(OC)c1 | -50.5%
11 | Cc1nnc(SCC(=O)N/N=C/c2cn(-c3ccccc3)nc2-c2ccc(F)cc2)n1-c1ccccc1 | 29.6%
12 | CCOC(=O)NNC(=O)c1ccc(Cl)cc1 | 1.4%
13 | c1cnc(NC2C3CC4CC(C3)CC2C4)nc1 (centres undefined) | 25.9%
14 | O=C(Nc1c2c(nn1-c1ccc(F)cc1)CS(=O)C2)C12CC3CC(CC(C3)C1)C2 (centres undefined) | 14.4%
15 | O=C(c1ccco1)N1CCN(C(=O)c2ccc(COc3ccc(F)cc3)o2)CC1 | 33.7%
16 | COc1ccc(-c2noc(COc3ccc(Cl)c(C)c3)n2)cc1 | 11.2%
17 | O=C(Nc1ccccc1)OCc1cn(-c2ccc(Cl)cc2)nn1 | 41.6%
18 | O=C(Nc1ccc(Cl)c(Cl)c1)N1CC=C(c2ccccc2)CC1 | 46.1%
19 | Cc1ccc(-c2nc(CS(=O)CC(=O)N3CCN(c4ncccn4)CC3)c(C)o2)cc1 (centres undefined) | 79% (active)
20 | Cc1ccccc1NC(=O)c1ccccc1NS(=O)(=O)c1cccc2cccnc12 | 45.1%
21 | Cc1nc(C)c(-c2csc(NCCc3ccccc3)n2)s1 | 39%
22 | COc1ccc(CCNC(=O)C2CCN(c3nn4c(=O)cc(C)nc4s3)CC2)cc1OC | -11.8%
23 | CCOc1ccccc1N(CC(=O)Nc1ccccc1C(=O)OC)S(C)(=O)=O | 6.7%
24 | CCCN1C(=O)C(NS(=O)(=O)c2ccc(N)cc2)(C(F)(F)F)C(C(=O)OC)=C1C (centres undefined) | -3.4%

Row | SMILES | inhibition
25 | COC(=O)COc1ccc(S(=O)(=O)Nc2ccc(NC(C)=O)cc2)cc1 | 61.2% (active)
26 | O=c1[nH]c(-c2cccs2)nc2ccccc12 | 3.1%
27 | Cc1ccc(C(=O)N2CCCC2)c(F)c1F | 6.3%
28 | CCCC(=O)N1c2ccccc2NC2=C(C(=O)CCC2)C1c1ccc(F)cc1 (centres undefined) | 8.5%
29 | Cc1ccc(C(=O)OCC(=O)NCc2ccc3c(c2)OCO3)s1 | 81.5% (active)
30 | COC(=O)Nc1c(C)n(C)n(-c2ccccc2)c1=O | -15.1%
31 | Cc1nc(SCC(=O)c2ccccc2)c([N+](=O)[O-])[nH]1 | 39.1%
32 | COc1ccc(-n2cnc3cc(NCc4ccco4)ccc32)cc1 | 32.8%
33 | OC(CN1C2=NCCCN2c2ccccc21)c1ccc(Br)cc1 (centres undefined) | 17.7%
34 | CC1(c2ccccc2Cl)NC(=O)N(CC(=O)NC(=O)NCc2ccco2)C1=O (centres undefined) | 67.6% (active)
35 | CCn1c(SC)nc(O)c(C(c2ccc(OC)c(O)c2)c2c(O)nc(SC)n(CC)c2=O)c1=O | 23.3%
36 | O=C1c2cccc3cc(Br)cc(c23)C(=O)N1Nc1ccccc1 | -74%
37 | O=S(=O)(N1CCOCC1)N1CCN(c2ccccc2F)CC1 | 17.2%
38 | COc1cccc(-c2cnc(OC(C)(C)C)nc2OC(C)(C)C)c1 | 6.8%
39 | Cc1ccccc1CN1CCN(CC(=O)NCc2ccccn2)C1=O | -9.3%
40 | CCCC(O)(c1ccc(OC)cc1)C(CN(C)C)c1ccccc1 (centres undefined) | -8.2%
41 | Cc1noc(C)c1S(=O)(=O)N(CC(=O)Nc1ccc2c(c1)OCCO2)c1ccc(C(C)C)cc1 | 72.5% (active)
42 | COc1nc(NCc2ccc(Cl)cc2)nc(OC)n1 | 9.7%
43 | CCOC(=O)Cn1c(N)c(C(=O)OC)sc1=S | 57.8% (active)
44 | Cn1cnc2c1c(=O)n(Cc1c(Cl)cccc1Cl)c(=O)n2C | 32.6%
45 | Cc1cc(S(=O)(=O)NC2CCCCC2)ccc1OCC(=O)NCc1cccnc1 | 81.1% (active)
46 | CC(C)=CC(=O)Nc1nnc(-c2ccc(F)cc2)s1 | 9%
47 | NC(N)=N/N=C/c1ccc(OCc2ccc(Cl)cc2Cl)cc1 | -11.8%
48 | Cc1cccc(NC(=O)CSC(N)=O)c1C | 7.1%

Row | SMILES | inhibition
49 | O=C(c1ccc(CN2CCOCC2)cc1)N1CCN(c2ccccc2F)CC1 | 51.8% (active)
50 | CCn1c(NCCc2ccc(OC)c(OC)c2)nc2c1c(=O)n(C)c(=O)n2C | 12.4%
51 | CC1=C(C(=O)OCc2ccccc2)C(c2ccco2)n2ncnc2N1 (centres undefined) | 17.6%
52 | COc1ccc2[nH]c3ccc(OC)cc3c2c1 | 26.8%
53 | Cc1c(C#N)c(NC(=O)c2ccccc2)n(Cc2ccccc2)c1C | 60.7% (active)
54 | O=C(COc1ccc2c3c(c(=O)oc2c1)CCC3)NC1CCCCC1 | 73.7% (active)
55 | CC(C)=C1SC(N2CCN(c3cccc(C)c3)CC2)=NC1=O | -36.8%
56 | Cn1c(=O)c2c(nc(N3CCCCCC3)n2CC(O)COc2ccc(Cl)cc2)n(C)c1=O (centres undefined) | 20%
57 | CCOc1ccccc1-n1c(SCC(=O)N2CCCC2)nnc1-c1ccoc1C | 8.8%
58 | COc1cc(C(=O)Nc2nccs2)cc(OC)c1OC | 42%
59 | COc1ccc(C(=O)Nc2nncs2)c(OC)c1 | -1.4%
60 | Cc1cc(Cl)c(S(=O)(=O)NCC2CCCO2)cc1OCC(N)=O (centres undefined) | -10.7%
61 | COc1ccc(O)c(C=Nc2cc(C)on2)c1 | -5.4%
62 | COc1ccc(N=Cc2c(O)[nH]c3ccccc23)cc1OC | 2.9%
63 | O=C(CCS(=O)(=O)c1cccc2nonc12)NCCc1ccccc1Cl | 37.9%
64 | CCCCc1c(O)nc2n(c1=O)CCS2 | -21.9%
65 | O=C(Nc1ccc(S(=O)(=O)N2CCCCC2)cc1)c1cnccn1 | 23.2%
66 | Cc1ccc(NC(=S)N/N=C2/CCCc3c(C)cc(C)cc32)cc1 | 59.7% (active)
67 | COc1ccc(Cl)cc1C(=O)NCC#N | -80.7%
68 | CC(CCc1ccccc1)NC(=O)c1ccc(Br)o1 (centres undefined) | 18.7%
69 | CC(Cc1cccs1)NC(=O)NC1CCCCC1 (centres undefined) | 12.2%
70 | Oc1ccc(Cl)cc1/C=N/c1nc2ccccc2[nH]1 | -15.4%
71 | N#Cc1c(/N=C/N2CCCC2)oc(-c2ccccc2)c1-c1ccccc1 | 79.9% (active)
72 | Clc1ccc(-c2nnc(-c3ccccc3)nc2N2CCSCC2)cc1 | 59.2% (active)

Row | SMILES | inhibition
73 | O=C(Nc1cccc2ccccc12)c1onc2c1CCCC2 | -38.6%
74 | O=C(CS(=O)(=O)Cc1ccccc1)NCC1CCCO1 (centres undefined) | -17.4%
75 | Cc1cccc(NC(=O)c2ccc3ccccc3n2)n1 | -0.8%
76 | COc1cc(N2CCCC2)c(OC)cc1/C=C(/C#N)c1cccc(Br)c1 | 67.5% (active)
77 | CC(C)CC(=O)Nc1cc(C(F)(F)F)ccc1N1CCOCC1 | 9.9%
78 | CCNC(=O)c1c(O)c2cccc3c2n(c1=O)CC3 | 10.3%
79 | O=C(N/N=C/c1ccc(O)c(O)c1)C1c2ccccc2Oc2ccccc21 | 55.2% (active)
80 | Cc1ccc(C2(c3ccc(C)cc3)NC(=O)N(Cc3c(C)noc3C)C2=O)cc1 | 60.8% (active)
81 | CCN(CC(=O)Nc1ccc2c(c1)OCCO2)Cc1cc(=O)oc2cc(C)c(C)cc12 | 93% (active)
82 | O=C1c2ccccc2C(=O)c2c1cccc2N1CCN(CCO)CC1 | 32.5%
83 | COc1ccc(-c2cc3nc(C)c(CCC(=O)NC(C)CCc4ccco4)c(C)n3n2)c(OC)c1 (centres undefined) | 37.5%
84 | CCOc1cc(CO)ccc1OCC(=O)N1CCCCC1 | -19.8%
85 | CSCC[C@H](NC(=O)NCCc1ccc(F)cc1)C(=O)O | 14.5%
86 | CCOC(=O)Cn1c(=O)oc2cc(S(=O)(=O)N(C)Cc3ccco3)ccc21 | 28.8%
87 | O=C(C1CCC1)N1CCc2cc(S(=O)(=O)NCc3cccnc3)ccc21 | 32.9%
88 | CC(CNc1ccc([N+](=O)[O-])cc1)NC(=O)c1ccccc1Br (centres undefined) | 70.7% (active)
89 | CC1(C)NC(=O)N(CCCCSc2ccc(Cl)cc2)C1=O | 85.8% (active)
90 | Nc1cc(=O)nc(SCc2ccccc2)n1Cc1ccco1 | 7.5%
91 | O=C(CN1C(=O)NC2(CCCCC2)C1=O)NCCC1=CCCCC1 | -1.7%
92 | COc1ccc(OC)c(Nc2nc(-c3ccc(O)c(O)c3)cs2)c1 | 24.3%
93 | CCOC(=O)c1cc2occc2n1CC(=O)NC1CCC(C)CC1 (centres undefined) | 22%
94 | CCOCCN(C=O)c1cccc(OC)c1 | -20.4%
